Screening data: PubChem BioAssay, National Center for Advancing Translational Sciences (NCATS)
Compounds with a hit are over-represented: about 9.3% of the library has one in this group of screens.
Rab9 promoter act = qHTS Assay for Rab9 Promoter Activators; Huh7 Rab9 promoter-luciferase reporter, luminescence, 24 h; Potency, µM (highest dose often 9.22 µM), inactives show top-dose activation, negative = inhibition, hits mostly activators; 2.8% of 320,000 active; AID 485297, 2010; further: % of control where 0% means no effect; nearly all actives have a fitted effect of over 60% in size
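Cell-based reporter: Huh7 stable for Rab9 promoter-driven luciferase, plated in reduced-serum medium with 10% FBS at 1500 cells/well, compound-treated 24 h at 37 °C, luminescence read after 10 min reagent.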
NPC1 prom act = qHTS Assay for NPC1 Promoter Activators; AID 485313, 2010; Potency, µM (highest dose often 9.22 µM), for inactives: at the top dose activation, most hits filed as activators; 2.4% of 320,000 active; Huh7 NPC1 promoter luciferase reporter, 24 h; further: % of control where 0% means no effect; nearly all actives have a fitted effect of over 60% in size
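In 1536-well qHTS, Huh7 cells harboring an NPC1 promoter–luciferase construct received compound for 24 h; activation was quantified by luminescence following luciferase reagent addition.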
SMN2 splice enh = qHTS Assay for Enhancers of SMN2 Splice Variant Expression; HEK293 SMN2-luciferase splicing reporter, luminescence, 30-36 h; Potency, µM (highest dose often 46.1 µM), for the others: at the top dose activity change, positive = activation, actives largely listed as activators; 2.8% of 210,000 active; further: % of control where 0% means no effect; nearly all actives have a fitted effect of over 55% in size
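HEK293 cells carry an SMN2 […]–luciferase reporter in which exon 7 inclusion puts luciferase in frame. Cells were plated 10-12 h before compound addition, then incubated 30-36 h at 37C. ONE-Glo luminescence was read; sodium butyrate at 4.5 mM final served as control.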
FLuc modulator = qHTS profiling assay for firefly luciferase inhibitor/activator using purifed enzyme and Km concentrations of substrates (counterscreen for miR-21 project); purified FLuc, Km substrates, luminescence inhibition; Luciferin 4-monooxygenase (Photinus pyralis), P08659; 6.9% of 360,000 active; Potency, µM (titrated, usually from 57.5 µM), for inactives: at the highest dose activity change, negative = inhibition, actives largely listed as inhibitors;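 further: plate controls were vehicle for no effect and reference inhibitor for full effect; nearly all actives have a fitted effect of over 55% in size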
Target sequence (P08659 whole entry, looked up): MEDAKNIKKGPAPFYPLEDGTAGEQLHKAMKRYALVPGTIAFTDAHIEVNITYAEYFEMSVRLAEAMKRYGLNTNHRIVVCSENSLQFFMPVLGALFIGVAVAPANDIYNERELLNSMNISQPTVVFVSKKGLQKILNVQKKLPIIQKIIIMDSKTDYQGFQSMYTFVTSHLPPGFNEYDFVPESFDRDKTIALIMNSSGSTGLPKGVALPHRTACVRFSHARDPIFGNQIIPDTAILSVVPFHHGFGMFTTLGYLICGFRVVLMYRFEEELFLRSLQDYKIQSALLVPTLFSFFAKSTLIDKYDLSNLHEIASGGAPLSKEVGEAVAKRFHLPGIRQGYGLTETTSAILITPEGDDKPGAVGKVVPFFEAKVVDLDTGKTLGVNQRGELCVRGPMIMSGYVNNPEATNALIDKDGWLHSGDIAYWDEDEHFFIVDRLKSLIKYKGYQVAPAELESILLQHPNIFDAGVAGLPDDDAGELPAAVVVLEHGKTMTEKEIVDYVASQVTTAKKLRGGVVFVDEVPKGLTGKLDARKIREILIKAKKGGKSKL
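Purified P. pyralis luciferase (10nM final) with 10uM D-luciferin and 10uM ATP (Km levels) in 50mM Tris acetate pH 7.5, 10mM Mg acetate, 0.01% Tween-20, 0.05% BSA; qHTS 6-point titration, ~60 µM downward; luminescence read.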
ELG1 repair inh = qHTS screen for small molecules that inhibit ELG1-dependent DNA repair in human embryonic kidney (HEK293T) cells expressing luciferase-tagged ELG1. HEK293T ELG1-luciferase reporter, luminescence, 16 h; DNA damage induced by 5-fluorouridine. 2.3% of 330,000 active. AID 504467, 2011. Potency, µM (doses to about 46.1 µM), for the others: at the highest dose activity change, negative = inhibition, usual class: inhibitors; further: on the % scale 0 is the no-effect control and ±100 the full control effect; nearly all actives have a fitted effect of over 55% in size
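Quantitative HTS, concentration-response format. 2,000 cells/well co-treated with 5-fluorouridine and compound, 16 hr in 5% CO2 at 37 °C; ONE-Glo luminescence read after 30 min.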
ELG1 genotox = qHTS screen for small molecules that induce genotoxicity in human embryonic kidney (HEK293T) cells expressing luciferase-tagged ELG1. HEK293T ELG1-luciferase reporter, luminescence, 16 h. Potency, µM (doses to about 46 µM), without a hit: at the highest dose activity change, positive = activation, hits mostly activators. AID 504466, 2011. 1.3% of 330,000 active; further: % of control where 0% means no effect; nearly all actives have a fitted effect of over 60% in size
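Luminescence read-out: rising ELG1-luciferase signal, reflecting elevated ELG1 protein under genetic stress, flags genotoxic compounds. Cells were treated for 16 hr at 37 °C before ONE-Glo detection.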
The depositor's hits bear a star; [ ] = another dose, or the depositor's remark. The call rests on the fitted dose curve; in most records, active means well fitted curve in the direction sought with a large enough effect; inconclusive means small, poorly fitted or top-dose-only effect, or another doubt; inactive means no such curve, though single readings can be large; an effect the other way counts as inactive or inconclusive. Potency means the concentration at half of the fitted maximal effect.

How did Cc1ccc2cc(CCNC(=O)c3cccs3)c(=O)[nH]c2c1 do in these assays?
Rab9 promoter act: inconclusive; NPC1 prom act: 3.16µM*; SMN2 splice enh: 10µM*; FLuc modulator: 10.7µM*; ELG1 repair inh: inconclusive; ELG1 genotox: inconclusive

What do the screens show for `COC(=O)c1ccccc1NC(=O)c1sc(Cl)nc1C`?
Rab9 promoter act: 10.4%; NPC1 prom act: 0.3%; FLuc modulator: inconclusive; ELG1 repair inh: 24.4%; ELG1 genotox: 1.4%

Results for Cn1c(NCc2cccs2)nc2ccccc21 ?
Rab9 promoter act: inconclusive; NPC1 prom act: 29.6%; SMN2 splice enh: 11.2µM*; FLuc modulator: inconclusive; ELG1 repair inh: inconclusive; ELG1 genotox: 23.1µM*

Results for CC(C)(C)c1ccc(OCc2ccc(C(=O)Nc3cccnc3)o2)cc1 ?
Rab9 promoter act: 0.355µM*; NPC1 prom act: 0.447µM*; FLuc modulator: 15.1µM*; ELG1 repair inh: inconclusive; ELG1 genotox: inconclusive

How did CCOC(=O)C1CCN(C(=O)c2ccc(-n3ccc4ccccc43)s2)CC1 do in these assays?
FLuc modulator: -15.4%

Results for Cc1ccc(NC(=O)CSc2nc3ccccc3nc2N2CCOCC2)cc1 ?
Rab9 promoter act: 16.3%; NPC1 prom act: -1.1%; SMN2 splice enh: -29.8%; FLuc modulator: -10.4%; ELG1 repair inh: inconclusive; ELG1 genotox: -1.6%

Results for CCCn1c(N)c(N2CCCCC2)c(=O)n(CC(=O)Nc2ccc(C(C)=O)cc2)c1=O ?
ELG1 repair inh: 4.1%; ELG1 genotox: 0.5%

Results for Nn1c(Cc2ccccc2)nc2cc(Cl)ccc2c1=O ?
Rab9 promoter act: -0.6%; NPC1 prom act: -3.2%; FLuc modulator: -0.1%; ELG1 repair inh: -9.6%; ELG1 genotox: -2.1%

How did O=C1CCC(=O)N1CCSC(=S)N1CCSCC1 do in these assays?
Rab9 promoter act: 18.1%; NPC1 prom act: 11.7%; FLuc modulator: -14.5%; ELG1 repair inh: inconclusive; ELG1 genotox: 11.6%

How did O=C(c1cccs1)N1CCN(S(=O)(=O)Cc2ccccc2)CC1 do in these assays?
Rab9 promoter act: 9.4%; NPC1 prom act: -7.2%; SMN2 splice enh: 4.6%; FLuc modulator: 1.7%; ELG1 repair inh: -6.0%; ELG1 genotox: 0.2%

How did COc1ccc(C(=O)NCCSC2CCCCC2)cc1 do in these assays?
Rab9 promoter act: inconclusive; NPC1 prom act: inconclusive; SMN2 splice enh: 15.8µM*; FLuc modulator: 13.5µM*; ELG1 repair inh: inconclusive; ELG1 genotox: inconclusive

Results for O=C(CSc1ccc2ccccc2n1)N/N=C/c1ccccc1O ?
Rab9 promoter act: -4.2%; NPC1 prom act: -5.2%; FLuc modulator: inconclusive; ELG1 repair inh: 16.4µM*; ELG1 genotox: 10.2%

How did Cc1ccccc1-c1cc(C(=O)NCc2cccc(C(F)(F)F)c2)n(CC2CC(c3cccnc3)=NO2)n1 (centres undefined) do in these assays?
ELG1 repair inh: 16.4µM*; ELG1 genotox: -9.5%

How did COc1ccc(OC)c(NC(=O)c2ccc(NC(C)=O)cc2)c1 do in these assays?
Rab9 promoter act: -2.1%; NPC1 prom act: -2.2%; FLuc modulator: -9.3%; ELG1 repair inh: 0.2%; ELG1 genotox: 0.4%
